Measurements published in PubChem BioAssay AID1347420 (Sanford-Burnham Center for Chemical Genomics, 2020).
In all, about 1,300 compounds went through this assay and about 980 (75%) were called active. Another 4% or so got no clear call; they are omitted. The list shows a part of the results. Unmarked numbers belong to inactive results.

These compounds were tested against Sulfhydryl oxidase 1 (Homo sapiens) (UniProt O00391) (assay: QSOX1 enzyme inhibitors, primary screen, biochemical, HyperBlu H2O2 luminescence, HTS (AID 1347420; further: values above 100% were filed as inconclusive)). Conditions: recombinant QSOX1, HyperBlu H2O2 luminescence; at 12.5 µM; stronger effect = higher value; active = any value above zero.
Chain of Sulfhydryl oxidase 1 (Homo sapiens) (O00391 whole entry, looked up): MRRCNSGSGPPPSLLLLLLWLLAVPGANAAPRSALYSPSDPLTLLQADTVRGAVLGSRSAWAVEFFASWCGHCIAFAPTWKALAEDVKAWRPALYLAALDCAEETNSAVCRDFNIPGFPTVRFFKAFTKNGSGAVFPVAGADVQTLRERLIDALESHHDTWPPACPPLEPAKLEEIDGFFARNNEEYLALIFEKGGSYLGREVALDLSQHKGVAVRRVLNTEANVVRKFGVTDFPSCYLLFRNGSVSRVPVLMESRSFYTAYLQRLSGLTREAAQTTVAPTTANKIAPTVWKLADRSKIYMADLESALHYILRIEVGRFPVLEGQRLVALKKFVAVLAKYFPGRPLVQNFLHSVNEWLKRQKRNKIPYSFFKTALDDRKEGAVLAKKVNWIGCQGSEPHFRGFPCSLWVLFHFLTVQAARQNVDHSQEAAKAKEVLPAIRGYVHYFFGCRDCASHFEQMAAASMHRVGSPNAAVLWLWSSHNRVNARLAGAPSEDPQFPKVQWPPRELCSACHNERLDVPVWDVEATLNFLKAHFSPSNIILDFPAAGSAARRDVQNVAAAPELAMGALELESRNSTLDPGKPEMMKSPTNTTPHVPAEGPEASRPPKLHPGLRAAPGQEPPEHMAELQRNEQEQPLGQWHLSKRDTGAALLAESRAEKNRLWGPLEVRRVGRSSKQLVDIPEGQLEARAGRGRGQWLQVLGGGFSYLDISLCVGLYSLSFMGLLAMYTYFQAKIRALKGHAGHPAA
With `NC(N)=N/N=C/c1c(Cl)cccc1Cl` the inhibition was -6.1%.
In the case of `Nc1ncnc2c1ncn2[C@@H]1O[C@H](COP(=O)(O)OP(=O)(O)OP(=O)(O)OP(=O)(O)OC[C@@H]2O[C@H](n3cnc4c(N)ncnc43)C(O)[C@@H]2O)[C@H](O)C1O` (stereo partly specified), the inhibition is reported as 11.6% (active).
In the case of `Nc1cc(Cl)c(NC2=NCCN2)c(Cl)c1`, the inhibition is reported as 23.9% (active).
With `NC(=O)CC[C@H](N)C(=O)O` the inhibition was 1.7% (active).
Work on `CCCCC/C=C\CC(O)/C=C/c1cccc(CC(O)CCCCO)n1` (stereo unspecified) yielded an inhibition of -9.6%.
For `NCCCS(=O)(=O)O`, the inhibition was 14.2% (active).
`C=C(C)C1CC=C(C(=O)O)CC1` (stereo unspecified) showed an inhibition of -10.6%.
In the case of `Nc1ncnc2c1nc(Sc1ccc(Cl)cc1)n2C1OC2COP(=O)(O)O[C@@H]2[C@@H]1O` (stereo partly specified), the inhibition is reported as 7.4% (active).
`CCCCCCCCCC(=O)NC(CN1CCOCC1)[C@H](O)c1ccccc1` (stereo partly specified) showed an inhibition of -17.8%.
In the case of `CCCCCN(CCCCC)C(=O)C(CCC(=O)O)NC(=O)c1ccc(Cl)c(Cl)c1` (stereo unspecified), the inhibition is reported as 13.5% (active).
For `OCCN1CCN(CCCN2c3ccccc3C=Cc3ccccc32)CC1`, the inhibition was 47.2% (active).
With `CC(=O)NCCc1c[nH]c2ccc(O)cc12` the inhibition was 92.2% (active).
`CC1=C(CC(=O)O)c2cc(F)ccc2/C1=C\c1ccc(S(C)(=O)=O)cc1` was tested, and the inhibition was 13.7% (active).
In the case of `CCCCCCCC/C=C\CCCCCCCC(=O)NCCc1ccc(O)c(O)c1`, the inhibition is reported as 1.1% (active).
For `Cc1cc2c(cc1Cl)N(C(=O)Nc1ccnc3ccccc13)CC2`, the inhibition was 52.9% (active).
In the case of `O=c1[nH]c(=O)n([C@H]2C[C@H](O)[C@@H](CO)O2)cc1/C=C/Br`, the inhibition is reported as 11.6% (active).
For `CC(C)(C)c1onc(OCP(=O)(O)O)c1CC(N)C(=O)O` (stereo unspecified), the inhibition was 24.4% (active).
In the case of `CN1C2CC(OC(=O)[C@H](CO)c3ccccc3)CC1C1OC12` (stereo partly specified), the inhibition is reported as 10.8% (active).
For `CN1CCC(=C2c3ccccc3C=Cc3ccccc32)CC1`, the inhibition was -2.7%.
`COc1ccccc1N1CCN(CCN(C(=O)c2ccc(F)cc2)c2ccccn2)CC1` was tested, and the inhibition was 27.6% (active).
Work on `CC[N+](CC)(CC)CC` yielded an inhibition of -0.4%.
In the case of `CC(C)Cc1ccc([C@H](C)C(=O)O)cc1`, the inhibition is reported as 5.1% (active).
In the case of `Cn1c(=O)c2[nH]c(-c3ccccc3)nc2n(C)c1=O`, the inhibition is reported as 14.7% (active).
`N[C@H](C(=O)O)[C@H](O)C(=O)O` gave an inhibition of -0.9%.
`CC1CC2C3CCC4=CC(=O)C=C[C@]4(C)[C@@]3(F)[C@@H](O)C[C@]2(C)[C@@]1(O)C(=O)CO` (stereo partly specified) was tested, and the inhibition was 11.4% (active).
In the case of `COc1cc(CNC(=O)CCCCCCC(C)C)ccc1O`, the inhibition is reported as 15.1% (active).
With `O=c1oc(Cl)c(Cl)c2ccccc12` the inhibition was 15% (active).
For `COc1ccc2c(c1)CCC1C2CC[C@@]2(C)C1CC[C@@H]2NCCCCCCN1C(=O)CCC1=O` (stereo partly specified), the inhibition was 8.2% (active).
With `Cc1cccc(/C=C/c2ccccc2)n1` the inhibition was 3.6% (active).
`COc1ccc2c(c1)CCC1C2CC[C@@]2(C)C1CC[C@@H]2NCCCCCCN1C(=O)C=CC1=O` (stereo partly specified) was tested, and the inhibition was 7.6% (active).
`C1COC(NC(C2CC2)C2CC2)=N1` was tested, and the inhibition was -6.7%.
`O=C1C2C=CC=CC2=NC(=S)N1CCN1CCC(=C(c2ccc(F)cc2)c2ccc(F)cc2)CC1` (stereo unspecified) was tested, and the inhibition was 4.1% (active).
`CCN1CCCC1CNC(=O)c1cc(S(N)(=O)=O)ccc1OC` (stereo unspecified) showed an inhibition of -11.2%.
For `N[C@@H](COP(=O)(O)O)C(=O)O`, the inhibition was 1.7% (active).
With `CCN(CC)CCNC(=O)c1ccc(NS(C)(=O)=O)cc1` the inhibition was 9.7% (active).
`Nc1nc2c(ncn2COC(CO)CO)c(=O)[nH]1` was tested, and the inhibition was 10.7% (active).
For `CNC(=O)Oc1ccc2c(c1)[C@]1(C)CCN(C)[C@@H]1N2C`, the inhibition was 17.7% (active).
With `CCCCN1CCC(n2c(=O)[nH]c3ccccc32)CC1` the inhibition was 16.3% (active).
`CCCn1c(=O)c2[nH]c(-c3ccc(S(=O)(=O)O)cc3)nc2n(CCC)c1=O` was tested, and the inhibition was 20.3% (active).
In the case of `CNCC(O)c1ccc(O)c(O)c1` (stereo unspecified), the inhibition is reported as 39.2% (active).
`Cc1nc2sccn2c(=O)c1CCN1CCC(=C(c2ccccc2)c2ccc(F)cc2)CC1` was tested, and the inhibition was 2.9% (active).
`O=C(O)C1=CCNCC1` was tested, and the inhibition was 0.2% (active).
`CC1COc2c(N3CCN(C)CC3)c(F)cc3c(=O)c(C(=O)O)cn1c23` (stereo unspecified) was tested, and the inhibition was 5.3% (active).
For `COc1cc2nc(N(C)CCCNC(=O)C3CCCO3)nc(N)c2cc1OC` (stereo unspecified), the inhibition was 0.2% (active).
For `CC(=O)OCC1=C(C(=O)O)N2C(=O)[C@@H](NC(=O)Cc3cccs3)[C@H]2SC1`, the inhibition was 11.8% (active).
In the case of `c1cc(CN2CCCCC2)cc(OCCCNc2nc3ccccc3s2)c1`, the inhibition is reported as 7.9% (active).
`Oc1ccc(C2CNCc3sccc32)cc1O` (stereo unspecified) was tested, and the inhibition was 68.4% (active).
For `Nc1c2c(nc3ccccc13)CCCC2`, the inhibition was 20.5% (active).
`Cc1cccc(C(=O)NCN2CCN(c3ccccc3C#N)CC2)c1` showed an inhibition of -17.3%.
`CN1CCc2cccc3c2C1Cc1ccc(O)c(O)c1-3` (stereo unspecified) was tested, and the inhibition was 73.2% (active).
For `O=S(=O)(c1cccc2c(Cl)cccc12)N1CCCNCC1`, the inhibition was 7.1% (active).
With `OC1(c2ccc(Cl)cc2)CCN(Cc2c[nH]c3ccccc23)CC1` the inhibition was 14.4% (active).
In the case of `O=C(O)c1cc(=O)cc(C(=O)O)[nH]1`, the inhibition is reported as 10.2% (active).
`CC(N)(Cc1ccc(O)c(O)c1)C(=O)O` (stereo unspecified) was tested, and the inhibition was 31.2% (active).
For `OC(CCN1CCCCC1)(c1ccccc1)C1CC2C=CC1C2` (stereo unspecified), the inhibition was 8.3% (active).
For `CC1(C)NC(=O)N(c2ccc([N+](=O)[O-])c(C(F)(F)F)c2)C1=O`, the inhibition was -8.3%.
With `NC(N)=NC(N)=Nc1cccc(Cl)c1` the inhibition was 25.1% (active).
For `CC(C)COC(=O)OCN1C(=O)CN(CCN2CC(=O)N(COC(=O)OCC(C)C)C(=O)C2)CC1=O`, the inhibition was 12.5% (active).
`CCN1CCC[C@H]1CNC(=O)c1cc(S(N)(=O)=O)ccc1OC` was tested, and the inhibition was 1% (active).
With `O=C1OC(=O)C2C3CCC(O3)C12` (stereo unspecified) the inhibition was 9.8% (active).
In the case of `CC(C)(C)NCC(O)COc1cccc2[nH]c(=O)[nH]c12` (stereo unspecified), the inhibition is reported as 14% (active).
For `c1ccc([C@H]2CN3CCSC3=N2)cc1`, the inhibition was 10.2% (active).
`O=C(c1ccc(F)cc1)C1CCN(CCn2c(=O)[nH]c3ccccc3c2=O)CC1` showed an inhibition of -10.7%.
`CC(C)NCC(O)COc1ccc(COCCOC(C)C)cc1` (stereo unspecified) was tested, and the inhibition was -12.7%.
Work on `CCCOC(=O)c1c(-c2ccccc2)nc(CC)c(C(=O)SCC)c1CCC` yielded an inhibition of -2.7%.
With `Oc1ccc(O)cc1` the inhibition was 14.7% (active).
With `CC(=O)Oc1ccccc1C(=O)O` the inhibition was 12.4% (active).
In the case of `CCN(CC)CCNC(=O)c1cc(Cl)c(N)cc1OC`, the inhibition is reported as 2.2% (active).
In the case of `O=C(O)CN(CCOCCOCCN(CC(=O)O)CC(=O)O)CC(=O)O`, the inhibition is reported as 13.4% (active).
`CCCn1c(=O)[nH]c(=O)c2[nH]cnc21` was tested, and the inhibition was 3.6% (active).
For `Cc1cc(O)c2c(c1)C(=O)c1cc(O)cc(O)c1C2=O`, the inhibition was 17.7% (active).
With `CCCN(CCC)CCc1cccc2c1CC(=O)N2` the inhibition was -8.3%.
For `CN1CCN(C2Cc3ccccc3Sc3ccc(Cl)cc32)CC1` (stereo unspecified), the inhibition was 1.9% (active).
Compound `CC(COc1ccccc1)N(CCCl)Cc1ccccc1` (stereo unspecified) has an inhibition of -3.7%.
In the case of `COc1ccc(Cl)cc1C(=O)NCCc1ccc(S(=O)(=O)NC(=O)NC2CCCCC2)cc1`, the inhibition is reported as 7.7% (active).
In the case of `CCCCNC(=O)NS(=O)(=O)c1ccc(C)cc1`, the inhibition is reported as 10.2% (active).
For `NC[C@@H]1O[C@H](C23CC4CC(CC(C4)C2)C3)Cc2c1ccc(O)c2O`, the inhibition was 54% (active).
For `Cc1[nH]c(=O)c(C#N)cc1-c1ccncc1`, the inhibition was 15.5% (active).
In the case of `O=C(/C=C/c1ccc(O)c(O)c1)OCCc1ccccc1`, the inhibition is reported as 98.9% (active).
`CCCOc1ccccc1-c1nc2n[nH]nc2c(=O)[nH]1` was tested, and the inhibition was 15.8% (active).
`CC(CCc1ccccc1)NCC(O)c1ccc(O)c(C(N)=O)c1` (stereo unspecified) was tested, and the inhibition was 12.9% (active).
With `Cn1c(=O)c2[nH]c(C3CCCC3)nc2n(C)c1=O` the inhibition was 7.5% (active).
`NC(N)=Nc1nc(CSCC/C(N)=N/S(N)(=O)=O)cs1` was tested, and the inhibition was 19.1% (active).
For `O=c1onc2cnc3ccccc3n12`, the inhibition was 6.8% (active).
For `NC(N)=NCCCCN=C(N)N`, the inhibition was 7% (active).
With `CCN(CC)CCCN(c1ccccc1)C1Cc2ccccc2C1` the inhibition was 94.2% (active).
`Cc1scc2c1N(C(=O)CN1CCN(C)CC1)c1ccccc1NC2=O` was tested, and the inhibition was 1.1% (active).
`CCCn1c(=O)c(C)cn2nc(N)nc12` was tested, and the inhibition was 12.2% (active).
With `CC(CN(C)C)CN1c2ccccc2CCc2ccccc21` (stereo unspecified) the inhibition was 29.4% (active).
`CN1CCC[C@H]1c1cccnc1` was tested, and the inhibition was 2.5% (active).
For `C[C@]12CC[C@@H]3c4ccc(O)cc4CC[C@H]3[C@@H]1CCC2=O`, the inhibition was 22.4% (active).
In the case of `CC1CCN(CC[C@H]2CCCN2S(=O)(=O)c2cccc(O)c2)CC1`, the inhibition is reported as 2.8% (active).
For `Cc1cc2c(cc1Cl)N(C(=O)Nc1ccc(Oc3cccnc3C)nc1)CC2`, the inhibition was 2.9% (active).
Compound `CCCCCC(O)CCCC(=O)O` (stereo unspecified) has an inhibition of -0.3%.
`Brc1c(Br)c(Br)c2[nH]cnc2c1Br` was tested, and the inhibition was 18.9% (active).
`Cc1ccc(Cl)c(Nc2ccccc2C(=O)O)c1Cl` was tested, and the inhibition was 7.8% (active).
`CC(C)C[C@H](NC(=O)[C@@H](O)[C@H](N)Cc1ccccc1)C(=O)O` was tested, and the inhibition was 0.9% (active).
`COc1cccc(OC)c1OCCNCC1CSc2ccccc2O1` (stereo unspecified) was tested, and the inhibition was -4.6%.
In the case of `Nc1nc2c(ncn2COCCO)c(=O)[nH]1`, the inhibition is reported as 19.3% (active).
With `CCN(CC)CCOC(=O)C1(C2CCCCC2)CCCCC1` the inhibition was 28.2% (active).
With `CCCCCCC/C=C\CCCCCCCCC(=O)O` the inhibition was 11% (active).
In the case of `CCCc1c(-c2ccc(O)cc2)nn(-c2ccc(O)cc2)c1-c1ccc(O)cc1`, the inhibition is reported as 68.4% (active).
In the case of `O=C(O)CCC/C=C\C[C@@H]1[C@@H](/C=C/[C@H](O)C2Cc3ccccc3C2)[C@@H](F)C[C@@H]1O`, the inhibition is reported as -13.7%.
In the case of `CN1CCN(C2=Nc3cc(Cl)ccc3Nc3ccccc32)CC1`, the inhibition is reported as 78.4% (active).
For `NS(=O)(=O)C#Cc1ccccc1`, the inhibition was 7% (active).
For `Nc1nnc(-c2cccc(Cl)c2Cl)c(N)n1`, the inhibition was 4.9% (active).
